A selection: hits, their analogues and other compounds. The true share with any hit is near 2.8%.
Peg3 prom inh: Peg3 promoter activity inhibition; HeLa PEG-Prom luciferase reporter, luminescence, overnight; inhibition, % at 20 µM; 1.7% of 360,000 active;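 active = inhibition of at least 50% at 20 µM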
CF NFkB inh: cystic fibrosis NF-kB activation inhibition | 0.86% of 360,000 active | KKLEB NF-kB-GFP reporter, PAF-induced, GFP fluorescence overnight | AID 588850 | inhibition, % at 5 µM;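 active = at least 50% inhibition at 5 µM, scaled per plate between neutral and stimulator controls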;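 note: PAF is a Pseudomonas aeruginosa culture filtrate used as stimulus; plate controls were PAF-stimulated DMSO wells for no effect and unstimulated DMSO wells for full effect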
HIF-2a block: HIF-2a inhibition. inhibition, % at 18.8 µM. 786-0 RCC cells HIF-2a reporter, luciferase luminescence, overnight. AID 624352. 0.72% of 360,000 active;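 active = inhibition of the luminescence signal of 40% or more relative to plate controls, in a single-dose primary screen at 18.75 µM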
TRPM1 prom inh: reduces MITF-dependent TRPM1 promoter luciferase signal; AID 488899; 0.83% of 330,000 active; inhibition, % at 12.5 µM; SK-MEL-5 TRPM1 promoter luciferase, 24 h;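 active = mean inhibition across replicates of 60% or more, whatever share of single replicates reaches that level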
Shn3 inh set2: Schnurri-3 reporter inhibition in Clone20 osteoblasts; 0.52% of 360,000 active; Clone20 osteoblast Shn3 3'UTR firefly luciferase, 24 h; inhibition, % at 12.5 µM;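 active = mean inhibition of at least 75% with every replicate also reaching 75%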;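 note: 0% = median of neutral control wells and 100% = pilot-screen positive control compound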
KKLEB cytotox: CF airway cell cytotoxicity counter-screen; activity change (cytotoxicity), % at 5 µM; 0.36% of 360,000 active; KKLEB CF airway cells viability, ATPlite luminescence, overnight; active compounds read low; cells stimulated with P. aeruginosa culture filtrate;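 active = corrected activity change at or below -50% at 5 µM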
Numbers without * were called inactive; ? = inconclusive; / = no result given.

SMILES	Peg3 prom inh	CF NFkB inh	HIF-2a block	TRPM1 prom inh	Shn3 inh set2	KKLEB cytotox
O=C(Oc1ccc([N+](=O)[O-])cc1)c1cncc(Br)c1	-40.3	1.5	-13.2	-8.8	-19.8	15.2
COc1cc(Br)cc(C(=O)N2CCc3ccccc32)c1OC	6.7	16.4	16.3	/	-19.0	-2.7
COc1ccc2nc(N=Nc3ccc(N(C)C)cc3)sc2c1	24.8	6.8	-138.0	22.5	19.5	-74.2*
O=C(Nc1nccs1)c1cccc(N2C(=O)c3cccc4c([N+](=O)[O-])ccc(c34)C2=O)c1	110.5*	-1.2	9.1	33.7	0.6	-4.8
Cc1ccc(C2=NCCn3c2c2ccc(C(F)(F)F)cc2[n+]3[O-])cc1	-11.6	12.3	-52.0	8.3	-13.6	-15.7
COc1ccc2c(CC(=O)Nc3nc(C)cs3)coc2c1	-72.6	5.7	-62.4	-7.9	-15.5	-12.6
COc1ccccc1-c1cc(C(F)(F)F)nc(S(=O)(=O)CCCC(=O)NC(C)C)n1	112.7*	88.2*	89.7*	86.1*	32.8	-93.9*
Cc1[nH]c2ccccc2c1C(=O)COC(=O)c1ccc2c(=O)n3c(nc2c1)CCC3	4.7	11.5	8.9	10.9	-1.0	6.8
Oc1c(CN2CCCCC2)ccc2cccnc12	23.3	13.0	-3.6	77.2*	84.3	-1.9
CCOc1cc(Br)cc(/C=N/NC(=O)c2cccnc2)c1O	62.0*	1.6	-6.9	48.9	92.1*	-1.4
Cc1ccc2[nH]c(O)c(N=Nc3ccccc3[N+](=O)[O-])c2c1	-53.5	-25.4	-105.2	-3.6	-16.7	-2.3
CC(=NNC(=S)Nc1cccc(C)c1)c1ccccn1	-55.5	-12.1	-215.1	72.2*	93.0*	-7.1
Oc1c(Cl)cc(CN2CCCCC2)c2cccnc12	45.6	14.0	7.5	64.4*	83.6	0.0
CN1/C(=C\C=O)C(C)(C)c2ccccc21	7.1	-30.2	19.7	0.1	19.2	27.0
O=C1NC(=S)S/C1=C/c1ccc(N2CCOCC2)o1	-48.4	12.6	-69.0	-3.8	-9.8	-4.5
CC12CN(C(=O)c3ccccc3Br)CC(C)(CN(C(=O)c3ccccc3Br)C1)C2=O	-3.8	3.9	25.1	15.5	3.0	1.5
CC(=O)N1c2ccc(S(=O)(=O)NCC3CCC(C(=O)Nc4ncccc4C)CC3)cc2CC1C (stereo not drawn)	31.8	12.5	9.0	5.2	10.0	-18.3
Cc1cc(=O)c(C(=O)Nc2cccc(C(=O)NC3CC3)c2)nn1-c1ccccc1	0.3	-14.9	8.5	/	-19.5	9.1
CCC(C)(O)c1[nH]c2ccc(C(=O)OC)cc2c1C (stereo not drawn)	-153.5	-1.2	-99.0	-47.5	-43.1	-3.2
C/C(=N\NC(=O)C(c1ccccc1)c1ccccc1)c1ccccn1	97.4*	14.7	34.4	/	88.5*	-9.1
O=C1c2c(Br)c(Br)c(Br)c(Br)c2C(=O)N1c1ccccn1	52.2*	-4.7	39.9	27.5	-2.9	3.8
CC(C)(C)C1=CC(O)(c2ccccc2)C=C(C(C)(C)C)C1=O	78.1*	20.1	20.2	5.8	6.5	4.6
CC1=CC(=O)C(Sc2ccc(C)cc2)=CC1=O	59.8*	79.8*	10.4	/	60.4	-35.7
Cc1cc(NC(=O)CCCSc2nc(-c3ccco3)cc(C(F)(F)F)n2)no1	23.6	6.1	3.5	-1.3	32.7	-9.0
CCOC(=O)CNC(=O)C1(NC(=O)CNC(=O)OCc2ccccc2)CCCC1	-12.1	-20.4	-9.4	0.4	90.7*	7.2
SMILES	Peg3 prom inh	CF NFkB inh	HIF-2a block	TRPM1 prom inh	Shn3 inh set2	KKLEB cytotox
CCCc1ccc(S(=O)(=O)N2CCN(C(=O)CN3C(=O)NC(C)(C4CC4)C3=O)CC2)cc1 (stereo not drawn)	1.3	13.5	7.8	/	0.5	-8.1
Cc1cc(OCC(O)CNC(C)c2ccccc2)ccc1C(C)C (stereo not drawn)	106.8*	5.8	8.7	5.9	4.8	5.5
Cc1ccc(C(=O)/C=C/Nc2ccccc2C(N)=O)cc1	-17.5	-18.2	-8.1	-0.8	-10.3	-55.8*
O=C(Oc1c(Cl)cc(Cl)c2cccnc12)c1ccco1	55.6*	-0.5	-11.7	23.8	63.9	8.3
COc1ccc2c(c1)C(=O)N(c1ccccc1OC)C(=O)C2(C)C	11.3	7.3	13.3	16.6	6.2	-7.9
O=C(Nc1nc(-c2ccccc2)cs1)c1ccccc1NS(=O)(=O)c1ccc(F)cc1	40.3	47.7	-8.8	69.5*	48.6	-37.0
CCCN(C1CCS(=O)(=O)C1)S(=O)(=O)c1ccc(F)cc1 (stereo not drawn)	-3.1	7.0	5.5	8.6	-12.5	15.3
Cc1c(C(=O)N2CCN(S(=O)(=O)c3ccccc3)CC2)oc2ccc(Br)cc12	7.9	9.5	-3.0	3.9	24.6	-17.2
COc1ccc(S(=O)(=O)NC(C(=O)OCC(=O)Nc2ccc(N3CCOCC3)cc2)C(C)C)cc1 (stereo not drawn)	-7.2	23.9	-11.6	-4.2	18.4	-0.4
CCN1CCN(c2ccc(S(=O)(=O)N3CCCCC3)cc2NC(=O)/C=C/c2ccc(OC(F)F)cc2)CC1	96.3*	16.9	-14.2	-19.8	-3.0	-16.6
COc1ccc(-c2cnc3c(NC=O)cc(-c4ccc(F)cc4)cn23)cc1OC	7.0	65.8*	22.0	/	15.5	-52.2*
CCOC(=O)C1(C)CCN1C(=O)/C=C/c1ccccc1 (stereo not drawn)	-0.2	-25.4	-4.0	/	-43.7	4.4
CC(=O)c1c(C)[nH]c(C(=O)Nc2nc(-c3ccc(-c4ccccc4)cc3)cs2)c1C	103.2*	77.5*	-72.9	-4.5	41.7	-26.6
Cn1c(N)c(C(=O)COC(=O)c2cc(S(=O)(=O)N3CCOCC3)ccc2F)c(=O)n(C)c1=O	88.9*	-8.2	-14.6	82.2*	14.4	-10.4
Cn1nc(Cc2cccc3ccccc23)c(C#N)c1N	13.3	7.3	14.2	7.7	3.7	3.0
Cn1c(-c2ccccc2)c(CCO)c2ccccc21	-2.6	7.4	-0.9	1.2	-6.2	-5.3
CCN(CC(=O)NCc1cccs1)C(=O)c1ccc(S(=O)(=O)Nc2ccccc2Cl)cc1	-5.2	3.5	-6.1	4.5	-11.1	-9.0
C=CCn1c(SCC(=O)Nc2ccccc2OC)nc2c([nH]c3ccccc32)c1=O	7.3	55.4*	15.3	45.8	30.7	-57.0*
COc1ccc(-c2nnc(SCC(=O)Nc3sc4c(c3C#N)CCCC4)n2-c2ccccc2)cc1	53.3*	62.8*	12.2	6.0	-11.5	-73.1*
O=c1[nH]c2nc(Br)[nH]c(=O)c2[nH]1	2.2	-6.6	17.2	-4.1	-4.5	11.5
C=CCc1cccc2cc(C(=O)Nc3ccc(F)cc3)c(=O)oc12	-125.3	-18.7	-137.4	-30.8	-36.3	3.0
CSc1cccc(NC(=S)N(CCCN2CCCC2)Cc2cccn2Cc2ccc(Cl)cc2)c1	107.5*	17.1	-10.3	?	40.3	-13.2

Compound activity deposited in PubChem by several laboratories.
